The values below come from PubChem BioAssay (NCI).

SMILES strings stand for the structures. The panel holds about 83,000 compounds, 20% with a hit somewhere; the sample as a whole holds those more often.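 Method: cells in 96-well plates; compound added at one concentration; 48 h incubation; percent growth measured; values under 10 scored active.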 Unmarked numbers belong to inactive results. Active and inactive are the calls of the source.

Among the test systems are SK-MEL-2 melanoma; EKVX NSCLC; SN12C renal; UO-31 renal; TK-10 renal; ACHN renal; A498 renal; CCRF-CEM leukemia; MOLT-4 leukemia; RPMI-8226 leukemia; OVCAR-8 ovarian; OVCAR-5 ovarian; OVCAR-4 ovarian; SK-OV-3 ovarian; OVCAR-3 ovarian; HS 578T breast; NCI/ADR-RES ovarian; SR leukemia; IGROV1 ovarian.
What all share (experiment): NCI-60 one-dose screen, 48 h (100 = growth as untreated, 0 = no growth, -100 = all killed)
What all share (details): 10 µM unless noted

Regarding `COc1ccc(/C=C2\CS(=O)(=O)C/C(=C\c3ccc(OC)cc3)C2=O)cc1`, the growth in the test with SK-MEL-2 melanoma is -7.45% (active); with EKVX NSCLC, 11.4%; in the test with SN12C renal, -52.1% (active); in the test on UO-31 renal it was -100% (active); in the test on TK-10 renal, 2.72% (active); in the test with ACHN renal, -51% (active). In addition, the growth with A498 renal is 36%; in the test with CCRF-CEM leukemia, -0.95% (active); in the test on MOLT-4 leukemia it was -16.1% (active); in the test on RPMI-8226 leukemia, -41.2% (active); with OVCAR-8 ovarian it was -44.8% (active); in the test with OVCAR-5 ovarian, -20.2% (active). Besides, the growth in the test on OVCAR-4 ovarian is 12.3%; in the test with SK-OV-3 ovarian it was 25.4%; in the test with OVCAR-3 ovarian it was -66.2% (active); in the test on HS 578T breast, 48%; in the test on NCI/ADR-RES ovarian, 10.5%.

Consider `Cc1cccc(NC(=O)CCc2ccc(N3C(N)=NC(N)=NC3(C)C)cc2)c1`, for which the growth was 59.9% in the test with SK-MEL-2 melanoma; 55.6% in the test with EKVX NSCLC; 30.3% in the test on SN12C renal; 115% in the test on UO-31 renal; 82.5% in the test with TK-10 renal; 101% in the test on ACHN renal. Besides, the growth in the test with A498 renal was 95.2%; in the test on CCRF-CEM leukemia, 31.1%; with MOLT-4 leukemia it was 50.5%; in the test with RPMI-8226 leukemia it was 32%; with OVCAR-8 ovarian, 47.7%; in the test with OVCAR-5 ovarian, 46.7%. For the same compound, the growth in the test on OVCAR-4 ovarian was 51.7%; in the test with SK-OV-3 ovarian, 60.3%; in the test on OVCAR-3 ovarian it was 65.6%; in the test on HS 578T breast, 91.4%; with NCI/ADR-RES ovarian, 95.6%.

As for `CCOC(=O)C1CSC(C)(C(=O)OCC)N1` (configuration not stated), the growth is 99.4% in the test with SK-MEL-2 melanoma; 94.7% in the test on EKVX NSCLC; 104% in the test with SN12C renal; 95.6% in the test on UO-31 renal; 91.9% in the test on TK-10 renal; 110% with ACHN renal. In addition, the growth was 118% with A498 renal; 103% in the test with CCRF-CEM leukemia; 92.8% with MOLT-4 leukemia; 97.3% in the test on SR leukemia; 110% in the test with OVCAR-8 ovarian; 98.2% in the test with OVCAR-5 ovarian. The growth in the test with OVCAR-4 ovarian is 109%; in the test on SK-OV-3 ovarian, 91.7%; in the test on IGROV1 ovarian it was 104%; in the test with OVCAR-3 ovarian, 100%; in the test on HS 578T breast, 112%; in the test on NCI/ADR-RES ovarian it was 101%.

For the compound `CC(C)(C)NC(C1=CC(C)(C)c2ccccc2C1=O)c1ccccc1` (configuration not stated), the growth with SK-MEL-2 melanoma was -65.1% (active); with EKVX NSCLC, -1.1% (active); in the test on SN12C renal it was -14.3% (active); with UO-31 renal, -97.4% (active); with TK-10 renal, -6.87% (active); with ACHN renal, -10.5% (active). Moreover, the growth in the test on A498 renal was 45.1%; in the test with CCRF-CEM leukemia, -5.2% (active); in the test with MOLT-4 leukemia it was -47.4% (active); in the test with RPMI-8226 leukemia, -44.9% (active); in the test with OVCAR-8 ovarian it was -47.9% (active); with OVCAR-5 ovarian it was -75% (active). In addition, the growth in the test on OVCAR-4 ovarian was -52.9% (active); in the test with SK-OV-3 ovarian, 29.2%; in the test on OVCAR-3 ovarian, -92.5% (active); in the test with HS 578T breast, 46.4%; with NCI/ADR-RES ovarian it was -43.3% (active).

With `O=C(Nc1ccccc1F)Nc1ccccc1Cl`, the growth in the test on SK-MEL-2 melanoma was 109%; with EKVX NSCLC, 73.2%; with SN12C renal, 104%; in the test on UO-31 renal, 98.2%; in the test with TK-10 renal, 125%; with ACHN renal it was 90.8%. Moreover, the growth in the test on A498 renal was 85.8%; in the test with CCRF-CEM leukemia it was 86.9%; in the test on MOLT-4 leukemia, 69.3%; with RPMI-8226 leukemia, 78.8%; with OVCAR-8 ovarian, 101%; with OVCAR-5 ovarian it was 102%. Besides, the growth is 73% in the test on OVCAR-4 ovarian; 104% in the test on SK-OV-3 ovarian; 102% with OVCAR-3 ovarian; 103% in the test with HS 578T breast; 88.9% with NCI/ADR-RES ovarian.

With `CN(C)C(=O)Nc1nc2cc(Cl)c(Cl)cc2[nH]1`, the growth with SK-MEL-2 melanoma was -14.7% (active); with EKVX NSCLC, 57.7%; in the test with SN12C renal it was 51%; in the test with UO-31 renal it was 20.4%; with TK-10 renal, 30.7%; with ACHN renal, 52.6%. The growth was 46.7% in the test with A498 renal; 10.3% in the test with CCRF-CEM leukemia; 8.26% (active) in the test on MOLT-4 leukemia; 13.6% in the test with OVCAR-8 ovarian; 40.3% with OVCAR-5 ovarian; 33.9% in the test on OVCAR-4 ovarian. For the same compound, the growth is 20.1% in the test with SK-OV-3 ovarian, -49.9% (active) in the test on OVCAR-3 ovarian and 50.8% in the test on HS 578T breast.

Turning to `CCc1c2cc(Cl)ccc2n2cc(Cc3ccccc3)[nH]c(=O)c12`, the growth with SK-MEL-2 melanoma was 97.5%; with EKVX NSCLC, 101%; in the test on SN12C renal, 101%; in the test on UO-31 renal, 82.3%; in the test with TK-10 renal, 120%; in the test with ACHN renal, 93.3%. Further, the growth with A498 renal was 102%; with CCRF-CEM leukemia it was 93.9%; in the test on RPMI-8226 leukemia it was 110%; with OVCAR-8 ovarian, 99.1%; with OVCAR-5 ovarian, 93.9%; in the test with OVCAR-4 ovarian, 102%. For the same compound, the growth is 103% with SK-OV-3 ovarian; 90.5% in the test with IGROV1 ovarian; 99.2% in the test on OVCAR-3 ovarian; 87.4% in the test on HS 578T breast; 100% with NCI/ADR-RES ovarian.

On to `COC1OCC(OS(=O)(=O)c2ccc(C)cc2)C(OC(=O)c2ccccc2)C1OC(=O)c1ccccc1` (configuration not stated), for which the growth was 36.1% with SK-MEL-2 melanoma; 53.4% in the test on EKVX NSCLC; 74.3% with SN12C renal; 48.3% in the test on UO-31 renal; 88% with TK-10 renal; 54% in the test with ACHN renal. In addition, the growth with A498 renal was 87.4%; with MOLT-4 leukemia, 48.9%; with SR leukemia, 39.6%; with RPMI-8226 leukemia, 45.5%; in the test on OVCAR-8 ovarian it was 69.3%; in the test on OVCAR-5 ovarian, 72.5%. For the same compound, the growth in the test with OVCAR-4 ovarian was 57%; in the test on SK-OV-3 ovarian it was 86.1%; in the test on IGROV1 ovarian, 37.8%; in the test with OVCAR-3 ovarian it was -12.4% (active); with NCI/ADR-RES ovarian, -6.71% (active).

As to `CC(=O)O[C@@H]1[C@@H](OC(C)=O)[C@H](OC(C)=O)CO[C@H]1Nc1cccc2ccccc12`, the growth with SK-MEL-2 melanoma is 82.3%; with EKVX NSCLC it was 99.8%; in the test on SN12C renal, 94.3%; in the test with UO-31 renal, 62.4%; in the test on TK-10 renal, 115%; in the test with ACHN renal it was 98.8%. The growth with A498 renal is 101%; in the test on CCRF-CEM leukemia, 71.7%; with RPMI-8226 leukemia, 87.9%; in the test on OVCAR-8 ovarian it was 102%; in the test with OVCAR-5 ovarian, 100%; with OVCAR-4 ovarian, 103%. Also, the growth is 105% with SK-OV-3 ovarian; 97.9% with IGROV1 ovarian; 95.7% with OVCAR-3 ovarian; 96.3% with HS 578T breast; 95.9% in the test on NCI/ADR-RES ovarian.
